The record followed here is PubChem BioAssay (Tox21).

For assay [1], the target named is Progesterone receptor (Homo sapiens) (UniProt P06401). Kind of assay: qHTS assay to identify small molecule agonists of the progesterone receptor (PR) signaling pathway (AID 1346784; calls by dose curve; note: nearly all actives have a fitted effect of over 30% in size). A digest of the protocol:
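HEK 293T PR-UAS-bla reporter cells, 2% charcoal-stripped FBS; 6 hr settle at 37C/5% CO2, compound (DMSO) 16 hr, LiveBLAzer B/G FRET substrate 2 hr RT, fluorescence intensity read.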
On the technique in general: qHTS replaces the single test concentration by a dilution series.

Assay [2] is described as follows: qHTS assay to identify small molecule antagonists of the progesterone receptor (PR) signaling pathway - cell viability counter screen (AID 1346798). Note: series mostly up to about 92 µM; nearly all actives have a fitted effect of over 50% in size. A digest of the protocol: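 Luminescence readout (CellTiter-Glo, 30 min, RT) of viability in PR-UAS-bla HEK293T cells exposed to compound and R5020 agonist for 16 hr at 37C, 5% CO2; run in the same wells as the beta-lactamase reporter read.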

Assay [3] is described as follows: qHTS assay to identify small molecule agonists of the progesterone receptor (PR) signaling pathway - cell viability counter screen (AID 1346799; calls by dose curve; note: nearly all actives have a fitted effect of over 45% in size). A digest of the protocol: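 HEK293T PR-UAS-bla, 3,000 cells/well, 2% charcoal-stripped FBS; 6 h settle, compound 16 h at 37C/5% CO2; LiveBLAzer 2 h RT, then CellTiter-Glo 30 min RT, luminescence read.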
Assay [4] is described as follows: qHTS assay to identify small molecule antagonists of the TGF-beta/Smad signaling pathway - cell viability counter screen (AID 1346824). Note: nearly all actives have a fitted effect of over 50% in size. A digest of the protocol: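 SBE-bla HEK 293T cells, incubated overnight, then compound plus 0.25 ng/mL TGF-beta1 (stock added) for 5 hr at 37 C. Viability was read in the same wells by CellTiter-Glo luminescence after 30 min at room temperature.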

Assay [5] can be described thus: qHTS assay to identify small molecule agonists of the TGF-beta/Smad signaling pathway - cell viability counter screen (AID 1346829). Note: top concentration of the series differs between compounds; nearly all actives have a fitted effect of over 45% in size. A digest of the protocol: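 Tox21 qHTS format: SBE-bla HEK 293T cells treated with DMSO-dissolved compounds for 5 hr; CellTiter-Glo luminescence after 30 min at room temperature.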
The nature of assay [6]: qHTS assay to identify small molecule agonists of the TGF-beta/Smad signaling pathway (AID 1346859; active = well fitted activation curve with a large enough effect in the signal ratio in the repeat runs, not every such curve was filed as active; the % refers to the signal ratio; note: series mostly up to about 77 µM). The procedure, abridged: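 Read-out: fluorescence at 460 and 530 nm (405 nm excitation) after a 2 hr room-temperature incubation with beta-lactamase FRET substrate. SBE-bla HEK 293T cells had been treated with test compounds for 5 hr at 37 C.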
Assay [7] concerns the target Thyrotropin-releasing hormone receptor (Homo sapiens) (UniProt P34981). Kind of assay: qHTS assay to identify small molecule antagonists of the thyrotropin-releasing hormone receptor (TRHR) signaling pathway (AID 1346877; active = well fitted inhibition curve with a large enough effect in the repeat runs, not every such curve was filed as active; note: series mostly up to about 51 µM). A digest of the protocol:
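TRHR-expressing HEK293 cells were seeded, cultured 18 h at 37 °C, then loaded with calcium dye for 2 h. Compounds were pre-incubated 5 min at room temperature before 1 nM TRH (final) was added, and kinetic fluorescence was recorded for 3 min.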

Assay [8] in a line: Human pregnane X receptor (PXR) small molecule agonists, qHTS cell viability counter screen (AID 1346977). Note: nearly all actives have a fitted effect of over 50% in size. The procedure, abridged:
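Fluorescence read-out (CellTiter-Fluor) of viability in PXR-Luc HepG2 cells, multiplexed with the luciferase agonist read. Compounds in DMSO added after 5hr plating; 24hr total exposure at 37C, 5% CO2.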

Assay [9] can be described thus: Caspase-3/7 induction in HepG2 cells by small molecules, qHTS assay (AID 1346978). Note: nearly all actives have a fitted effect of over 15% in size. The procedure, abridged: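 Wild-type HepG2 cells, 2,000/well, settled 5 hr at 37 C and 5% CO2, then compound-treated for 17 hr; caspase-3/7 activity read by luminescent Caspase-Glo 3/7 after 30 min at room temperature.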
The nature of assay [10]: Caspase-3/7 induction in CHO-K1 cells by small molecules, qHTS cell viability counter screen (AID 1346979). Note: nearly all actives have a fitted effect of over 35% in size. The procedure, abridged:
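CHO-K1 wt, 1,500 cells/well; 5hr pre-incubation 37C/5% CO2; compound pin transfer (DMSO); 16hr exposure; CellTiter-Fluor added, 1hr, fluorescence read.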

Assay [11] is described as follows: Caspase-3/7 induction in CHO-K1 cells by small molecules, qHTS assay (AID 1346980). Note: nearly all actives have a fitted effect of over 15% in size. A digest of the protocol: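 Wild-type CHO-K1 cells exposed to compounds for 17hr at 37 C, 5% CO2. Caspase-3/7 activity then measured by Caspase-Glo 3/7 luminescence after 30min at room temperature.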
Assay [12] is described as follows: Caspase-3/7 induction in HepG2 cells by small molecules, qHTS cell viability counter screen (AID 1346981). Note: series mostly up to about 92 µM; nearly all actives have a fitted effect of over 30% in size. The procedure, abridged: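 Wild-type HepG2 cells (2,000/well) were allowed to settle for 5 hr at 37 C, 5% CO2, then dosed with compounds in DMSO by pin transfer. After 16 hr at 37 C, CellTiter-Fluor was added and fluorescence read 1 hr later.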
The target in assay [13] is Nuclear receptor subfamily 1 group I member 2 (Homo sapiens) (UniProt O75469). As to the kind of experiment: Human pregnane X receptor (PXR) small molecule agonists, qHTS assay (AID 1346982). Note: nearly all actives have a fitted effect of over 35% in size. The procedure, abridged:
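PXR-Luc HepG2 cells (CYP3A4 promoter-driven luciferase) were seeded in medium with 5% charcoal-stripped FBS, left 5 hr at 37 C, then exposed to compounds in DMSO for 24 hr. Luminescence was read after ONE-Glo addition.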

The target in assay [14] is Cytochrome P450 2D6 (Homo sapiens) (UniProt P10635). As to the kind of experiment: Cytochrome P450 Family 2 Subfamily D Member 6 (CYP2D6) small molecule antagonists: luciferase reporter qHTS assay (AID 1671196). Note: nearly all actives have a fitted effect of over 50% in size. Note: potency is the fitted concentration of half-maximal effect. The procedure, abridged:
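CYP2D6 enzyme–substrate mix was held with compound for 10 min at room temperature, then NADPH regeneration solution was added and the reaction ran 1 h at room temperature. Luciferin product was detected by luminescence after 20 min with detection reagent.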
A general note: A reporter such as luciferase makes a cellular process visible.

Assay [15] concerns the target Cytochrome P450 2C19 (Homo sapiens) (UniProt P33261). As to the kind of experiment: Cytochrome P450 Family 2 Subfamily C Member 19 (CYP2C19) small molecule antagonists: luciferase reporter qHTS assay (AID 1671197). Note: nearly all actives have a fitted effect of over 65% in size. Note: potency is the fitted concentration of half-maximal effect. A digest of the protocol: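 Relative luminescence units recorded 20 min after the detection reagent stopped a 1 h, 37C CYP2C19 reaction on proluciferin substrate, which was started by NADPH regeneration following 10 min room-temperature compound preincubation; ketoconazole positive control.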

Assay [16] addresses Progesterone receptor (Homo sapiens) (UniProt P06401). Kind of assay: qHTS assay to identify small molecule antagonists of the progesterone receptor (PR) signaling pathway (AID 1346795; active = well fitted inhibition curve with a large enough effect in the signal ratio in the repeat runs, not every such curve was filed as active; the % refers to the signal ratio). A digest of the protocol: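 Beta-lactamase reporter, HEK293T PR-UAS-bla line; 2% charcoal-stripped FBS; 6 hr pre-incubation, 37C/5% CO2. Compound + R5020 1 nM final, 16 hr. LiveBLAzer B/G FRET substrate, 2 hr RT; fluorescence intensity read.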

The target of assay [17] is Thyrotropin-releasing hormone receptor (Homo sapiens) (UniProt P34981). Kind of assay: qHTS assay to identify small molecule agonists of the thyrotropin-releasing hormone receptor (TRHR) signaling pathway (AID 1346891; calls by dose curve; note: series mostly up to about 58 µM). A digest of the protocol: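 HEK293/TRHR cells, 1500 per well, 18 h 37 °C; Ca dye 2 h 37 °C; pin-tool compound addition (agonist mode); kinetic fluorescence 3 min, 1 s reads; 15 concentrations, triplicate.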
Sequence of Thyrotropin-releasing hormone receptor (Homo sapiens) (P34981 whole entry, looked up): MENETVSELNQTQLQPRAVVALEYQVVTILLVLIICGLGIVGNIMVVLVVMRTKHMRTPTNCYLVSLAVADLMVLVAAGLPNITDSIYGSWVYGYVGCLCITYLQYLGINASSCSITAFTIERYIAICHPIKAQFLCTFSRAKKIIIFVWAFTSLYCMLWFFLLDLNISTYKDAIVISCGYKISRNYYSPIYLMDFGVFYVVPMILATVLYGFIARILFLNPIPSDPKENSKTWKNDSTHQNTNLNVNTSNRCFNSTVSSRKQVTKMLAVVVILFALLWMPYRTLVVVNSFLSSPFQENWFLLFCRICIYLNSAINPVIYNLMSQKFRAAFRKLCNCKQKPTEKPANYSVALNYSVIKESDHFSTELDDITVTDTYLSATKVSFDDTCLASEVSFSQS

The target in assay [18] is Nuclear receptor subfamily 1 group I member 2 (Rattus norvegicus) (UniProt Q9R1A7). Kind of assay: Rat pregnane X receptor (rPXR) activation by small molecules, qHTS assay (AID 1346983). Note: nearly all actives have a fitted effect of over 20% in size. Particulars: rPXR luciferase reporter cells, One-Glo luminescence, 24 h; max activation: hits give high values. The procedure, abridged: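 Cell-based rPXR activation assay: rPXR cells, 2,000 per well, rested 5hr at 37 C, then exposed to compounds in DMSO for 24 hr at 37 C. Luciferase activity read by One-Glo luminescence after 30 min at room temperature.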
Sequence of Nuclear receptor subfamily 1 group I member 2 (Rattus norvegicus) (Q9R1A7 whole entry, looked up): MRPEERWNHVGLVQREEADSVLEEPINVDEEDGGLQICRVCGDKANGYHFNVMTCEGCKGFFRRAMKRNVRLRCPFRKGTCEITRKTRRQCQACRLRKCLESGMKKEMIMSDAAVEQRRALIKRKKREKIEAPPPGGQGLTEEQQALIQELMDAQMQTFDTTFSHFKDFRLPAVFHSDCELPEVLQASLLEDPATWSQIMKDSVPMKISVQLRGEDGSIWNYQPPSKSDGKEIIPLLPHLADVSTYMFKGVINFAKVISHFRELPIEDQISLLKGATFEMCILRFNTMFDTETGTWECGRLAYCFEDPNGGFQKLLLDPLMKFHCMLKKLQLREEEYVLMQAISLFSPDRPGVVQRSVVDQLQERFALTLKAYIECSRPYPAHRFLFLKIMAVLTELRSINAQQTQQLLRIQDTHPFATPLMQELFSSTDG

Assay [19] addresses Nuclear receptor subfamily 1 group I member 2 (Homo sapiens) (UniProt O75469). Kind of assay: CYP3A4 induction through human pregnane X receptor (PXR) by small molecules, qHTS assay (AID 1346984). Note: nearly all actives have a fitted effect of over 40% in size. The procedure, abridged: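 DPX-2 cells (HepG2 co-transfected with PXR and CYP3A4 promoter-luciferase) treated with compounds 24 h at 37C; luciferin-IPA CYP3A4 substrate 3uM final added for 3 h, then One-Glo; luminescence read. qHTS format.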

Assay [20] shares this target. Kind of assay: Human pregnane X receptor (PXR) activation by small molecules, qHTS assay (AID 1346985). Note: nearly all actives have a fitted effect of over 40% in size. The procedure, abridged: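 DPX-2 cells (HepG2 co-transfected with a PXR response element and a CYP3A4-promoter luciferase construct) were seeded at 2,000 per well, rested 5 hr at 37C, then exposed to DMSO-dissolved compounds for 24 hr. Activation was read as luciferase luminescence.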

A number with no mark means an inactive call. Records with an inconclusive call do not appear. The source made the active and inactive calls. Unless noted, calls come from the whole dose curve; as a rule, active = well fitted curve in the direction sought with a large enough effect in the repeat runs; inconclusive = weak or mixed curves; inactive = no such curve, though single readings can be large; an effect the other way counts as inactive or inconclusive.
% is set by controls: 0 for no effect and ±100 for the full control effect.

Sequence of Progesterone receptor (Homo sapiens) (P06401 whole entry, looked up): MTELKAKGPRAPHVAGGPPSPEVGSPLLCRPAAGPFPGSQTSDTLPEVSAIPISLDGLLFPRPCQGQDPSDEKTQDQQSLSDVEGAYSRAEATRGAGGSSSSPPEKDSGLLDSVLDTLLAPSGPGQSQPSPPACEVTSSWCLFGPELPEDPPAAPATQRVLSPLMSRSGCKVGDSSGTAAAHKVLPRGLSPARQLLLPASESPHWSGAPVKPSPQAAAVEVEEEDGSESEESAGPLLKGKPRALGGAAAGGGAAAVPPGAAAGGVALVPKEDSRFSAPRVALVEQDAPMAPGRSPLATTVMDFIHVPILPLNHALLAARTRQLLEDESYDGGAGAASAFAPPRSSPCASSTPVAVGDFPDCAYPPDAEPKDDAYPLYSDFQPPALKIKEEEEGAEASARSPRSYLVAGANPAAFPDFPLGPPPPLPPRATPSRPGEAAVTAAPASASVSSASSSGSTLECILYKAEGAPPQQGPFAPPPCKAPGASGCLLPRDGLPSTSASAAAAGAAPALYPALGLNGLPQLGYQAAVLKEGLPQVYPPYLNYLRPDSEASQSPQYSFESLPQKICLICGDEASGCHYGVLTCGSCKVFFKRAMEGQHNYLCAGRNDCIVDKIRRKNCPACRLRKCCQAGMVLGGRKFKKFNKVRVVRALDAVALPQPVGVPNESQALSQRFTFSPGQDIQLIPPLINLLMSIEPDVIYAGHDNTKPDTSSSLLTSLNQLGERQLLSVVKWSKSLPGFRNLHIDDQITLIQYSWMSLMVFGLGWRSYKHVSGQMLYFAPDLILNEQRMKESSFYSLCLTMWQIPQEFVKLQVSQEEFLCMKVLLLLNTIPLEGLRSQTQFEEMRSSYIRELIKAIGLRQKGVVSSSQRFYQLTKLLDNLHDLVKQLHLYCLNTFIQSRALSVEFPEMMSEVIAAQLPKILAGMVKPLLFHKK
Sequence of Nuclear receptor subfamily 1 group I member 2 (Homo sapiens) (O75469 whole entry, looked up): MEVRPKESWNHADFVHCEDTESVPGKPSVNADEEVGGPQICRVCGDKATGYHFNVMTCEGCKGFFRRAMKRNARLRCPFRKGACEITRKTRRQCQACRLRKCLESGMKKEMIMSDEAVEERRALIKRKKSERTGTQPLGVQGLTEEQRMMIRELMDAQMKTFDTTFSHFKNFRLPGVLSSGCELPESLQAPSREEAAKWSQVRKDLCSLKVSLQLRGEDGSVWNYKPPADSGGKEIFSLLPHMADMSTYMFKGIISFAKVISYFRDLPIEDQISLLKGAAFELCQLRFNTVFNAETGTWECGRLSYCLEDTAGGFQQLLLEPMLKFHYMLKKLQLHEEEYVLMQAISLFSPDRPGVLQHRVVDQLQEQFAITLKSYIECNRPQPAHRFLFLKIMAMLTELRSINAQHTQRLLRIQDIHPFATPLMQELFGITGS
Sequence of Cytochrome P450 2C19 (Homo sapiens) (P33261 whole entry, looked up): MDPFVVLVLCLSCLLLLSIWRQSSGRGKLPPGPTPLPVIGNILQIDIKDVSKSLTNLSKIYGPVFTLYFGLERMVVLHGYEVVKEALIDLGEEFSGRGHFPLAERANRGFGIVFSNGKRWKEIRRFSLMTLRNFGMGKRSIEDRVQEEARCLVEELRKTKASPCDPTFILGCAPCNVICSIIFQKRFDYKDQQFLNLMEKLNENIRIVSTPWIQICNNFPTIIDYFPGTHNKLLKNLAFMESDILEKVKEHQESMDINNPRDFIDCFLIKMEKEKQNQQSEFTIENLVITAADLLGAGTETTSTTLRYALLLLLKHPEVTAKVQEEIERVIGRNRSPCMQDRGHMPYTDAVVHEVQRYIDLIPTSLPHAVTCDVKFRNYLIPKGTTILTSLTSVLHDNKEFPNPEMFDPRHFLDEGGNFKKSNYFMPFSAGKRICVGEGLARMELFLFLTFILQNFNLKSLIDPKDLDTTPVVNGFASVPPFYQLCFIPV
Sequence of Cytochrome P450 2D6 (Homo sapiens) (P10635 whole entry, looked up): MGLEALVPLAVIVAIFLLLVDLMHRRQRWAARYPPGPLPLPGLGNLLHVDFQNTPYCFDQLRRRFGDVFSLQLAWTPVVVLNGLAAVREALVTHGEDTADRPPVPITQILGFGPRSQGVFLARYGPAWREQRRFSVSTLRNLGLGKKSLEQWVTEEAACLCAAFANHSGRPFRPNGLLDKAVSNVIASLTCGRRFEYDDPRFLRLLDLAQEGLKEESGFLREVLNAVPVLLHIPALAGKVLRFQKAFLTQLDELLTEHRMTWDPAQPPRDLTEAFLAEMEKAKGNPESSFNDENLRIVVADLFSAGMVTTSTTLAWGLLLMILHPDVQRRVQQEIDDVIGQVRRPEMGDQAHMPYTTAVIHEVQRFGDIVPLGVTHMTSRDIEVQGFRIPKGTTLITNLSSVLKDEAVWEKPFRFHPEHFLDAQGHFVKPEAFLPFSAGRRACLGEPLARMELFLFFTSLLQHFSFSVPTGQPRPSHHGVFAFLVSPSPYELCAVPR

Take `CCCCN(CCC(=O)OCC)C(C)=O`: the Potency result in assay [1], in assay [2], in [3], in assay [8], in [10] and in assay [12] was “inactive” each time. Further, the Potency result in assay [13] and in [14] was “inactive” throughout. For the same compound, the result in assay [4], in assay [5], in assay [6], in assay [7], in assay [9] and in [11] was inactive. In assay [15], the Potency is 35.6 µM (active).

Turning to `COc1cc2c(cc1OC)-c1cc3ccc(OC)c(OC)c3c[n+]1CC2`, the Potency entry in assay [1], in assay [16], in assay [3], in assay [17] and in assay [13] was “inactive” throughout. Moreover, the outcome in assay [4], in assay [5], in assay [7], in [9] and in [11] was inactive. Moreover, in assay [14], the Potency was 9.02 µM (active).

As to `Cc1ccc(C(=O)c2ccc(CC(=O)O)n2C)cc1`, the Potency entry in assay [1], in [2], in assay [3], in assay [17], in assay [8] and in [10] was “inactive” throughout. For the same compound, the Potency entry in assay [12], in [13], in assay [19] and in [20] was “inactive” each time. The result in assay [4], in assay [5], in assay [7], in assay [9] and in assay [11] was inactive. In addition, the max activation in assay [18] is -1.99%.

Take `CC(C)CC(C)(N)C#N` (stereo not given): the Potency result in assay [1], in assay [16], in assay [3], in assay [17], in assay [8] and in assay [10] was “inactive” each time. Also, the Potency entry in assay [12], in assay [13], in assay [14] and in assay [15] was “inactive” throughout. In addition, the compound was called inactive in assay [4], in assay [5], in assay [6], in assay [7] and in assay [11].

For `CC(CO)(CO)[N+](=O)[O-]`, the Potency entry in [1], in assay [2], in assay [3], in assay [17], in assay [8] and in [10] was “inactive” each time. Besides, the Potency entry in assay [12], in assay [13], in assay [14] and in assay [15] was “inactive” throughout. For the same compound, the result in assay [4], in [5], in [6], in assay [7] and in [9] was inactive.

Take `Clc1cc(Cl)c(Cl)nc1Cl`: the Potency entry in assay [1], in assay [2], in assay [3], in assay [8], in assay [10] and in assay [12] was “inactive” in each case. Besides, the Potency entry in assay [13] and in [15] was “inactive” each time. The outcome in assay [4], in assay [5], in [6], in assay [7], in [9] and in [11] was inactive.

For the compound `O=C(O)CNC(=O)c1ccc(CO)o1`, the Potency result in assay [1], in assay [2], in assay [3], in assay [17], in assay [8] and in [10] was “inactive” in each case. For the same compound, the Potency entry in assay [12], in assay [13] and in [15] was “inactive” each time. The result in [4], in assay [5], in [6], in assay [7] and in assay [9] was inactive.
